In PubChem BioAssay (NCATS):
Inconclusive results are not listed. Calls of active or inactive are those of the source. Unless noted, calls follow the shape of the dose curve; as a rule, active = well fitted curve in the direction sought with a large enough effect; inconclusive = small, poorly fitted or top-dose-only effect, or another doubt; inactive = no such curve, though single readings can be large; an effect the other way counts as inactive or inconclusive.

What was measured:
[1] = qHTS for inhibitors of adenylyl cyclases using a fission yeast platform: a pilot screen against the NCATS LOPAC library (AID 1347410);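 also: plate controls were DMSO vehicle for no effect and DPI positive control for full effect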
How it was run: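 Growth medium went into the plates first, then compounds were pinned (final up to 57 µM), then CHP2027 yeast were added. Plates were incubated overnight (18 h) at 30C in the dark, and GFP was measured by laser scanning cytometry.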

[2] = qHTS to identify inhibitors of the type 1 interferon - major histocompatibility complex class I in skeletal muscle: primary screen against the NCATS Mechanism Interrogation Plate v5.0 (MIPE) Libary (AID 1347411); also: nearly all actives have a fitted effect of over 65% in size; also: potency is read from the fitted curve at half-maximal effect
How it was run: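 Luminescence from HiBiT-tagged endogenous HLA-B*08:01 served as the MHC class I read-out. CRISPR-engineered C25cl48 human myoblasts received 4.0 ng/ml IFN-beta plus compound for 24 hrs, with an 11-point, 1:3 series topping at 46 uM final.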

[3] = Validation qHTS assay for inhibitors of Activation Induced Cytidine Deaminase (AID): UDG Counterscreen signal (AID 1347427); also: 0% is about no effect
How it was run: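 Counterscreen read of UDG activity (2 U/mL, 4/3x) in the FRET deamination format with AID (1 uM, 4/3x), DJC20/DJC23 substrates (250 nM, 4x), 4 h at room temperature. NaOH stop, fluorescence at 560 ex/665 em.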

[4] = Primary qHTS for small molecule stabilizers of the endoplasmic reticulum resident proteome: Secreted ER Calcium Modulated Protein (SERCaMP) assay (AID 1508630); also: potency is read from the fitted curve at half-maximal effect
How it was run: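 GLuc-SERCaMP-expressing SH-SY5Y cells, pretreated 16 h with compound, are challenged with thapsigargin to empty ER calcium stores; after 4 h, coelenterazine is added directly to the medium and luminescence is imaged.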

[5] = molecular target: Papain (Carica papaya) (UniProt P00784); assay: Primary qHTS assay for inhibitors of the protease papain (AID 1645873);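 also: papain turnover of Z-FR-AMC read as the AMC fluorescence gain over 10 min; series mostly up to about 50 µM; % is scaled to controls: 0 for no effect and ±100 for the full control effect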
[6] = molecular target: Single-stranded DNA cytosine deaminase (Homo sapiens) (UniProt Q9GZX7); assay: Validation qHTS assay for inhibitors of Activation Induced Cytidine Deaminase (AID): AID signal (AID 1347429); also: % is scaled to controls: 0 for no effect and ±100 for the full control effect
How it was run: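 Fluorescence at 540 nm excitation and 590 nm emission reports ssDNA cytosine deamination by AID, with UDG in the same well. Compound-treated reactions ran 4 hr at room temperature with DJC20/DJC23 substrate, followed by 30 min NaOH treatment.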

[7] = Primary qHTS for inhibitors of La Crosse Virus (LACV) - induced cell death in SH-SY5Y cells (AID 1508616); also: potency is read from the fitted curve at half-maximal effect
How it was run: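 Protection against LACV-induced cell death is scored in SH-SY5Y cells exposed to compounds and virus (0.01 MOI) for 6 days. Data normalized to virus-infected DMSO wells and virus-free DMSO wells.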

[8] = molecular target: Calcium and integrin-binding protein 1 (Homo sapiens) (UniProt Q99828); assay: Validation qHTS for Identification of Calcium Integrin Binding protein 1 (CIB1) Competitor (AID 1508618); also: % is scaled to controls: 0 for no effect and ±100 for the full control effect
How it was run: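 In this qHTS validation, the LOPAC set (up to 114 uM) was tested for blocking CIB1 binding to a fluorescein-tagged alphaIIb peptide, with FP detection at 480/540 nm.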

[9] = Counterscreen qHTS for small molecule stabilizers of the endoplasmic reticulum resident proteome: GLuc-NoTag assay (AID 1508627);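 also: SH-SY5Y cells given compound then 100 nM thapsigargin to empty ER calcium; series mostly up to about 76 µM; 0% = thapsigargin alone and -100% = DMSO vehicle control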
How it was run: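 SH-SY5Y cells stably expressing constitutively secreted GLuc without SERCaMP tag, exposed to compound for 19 hr, then to 100 nM thapsigargin for 4 hr at 37C. Medium luciferase was read by coelenterazine luminescence without lysis.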

[10] = Confirmatory qHTS for small molecule stabilizers of the endoplasmic reticulum resident proteome: Secreted ER Calcium Modulated Protein (SERCaMP) assay (AID 1508628); also: nearly all actives have a fitted effect of over 40% in size; also: potency is read from the fitted curve at half-maximal effect
How it was run: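 SH-SY5Y cells stably expressing GLuc-SERCaMP, treated 16 h with compound (primary 1.53, 7.67, 38.3 uM; confirmation 11 concentrations, up to 76.6 uM), then 100 nM thapsigargin for 4 h. Secreted Gaussia luciferase in medium read by coelenterazine luminescence.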

[11] = molecular target: Protein phosphatase 1D (Homo sapiens) (UniProt O15297); assay: RapidFire Mass Spectrometry qHTS Assay for Modulators of WT P53-Induced Phosphatase 1 (WIP1) (AID 1347424);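 also: amount of dephosphorylated VEPPL-S-QETFS peptide product formed by WIP1; series mostly up to about 63 µM; plate controls were DMSO wells for no effect and GSK830371 inhibitor control at 10 µM for full effect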
How it was run: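 10 nM WIP1 preincubated with compounds 1 hr at room temperature in pH 7.5 Tris buffer with 30 mM MgCl2, 1 mM TCEP; 2 uM VEPPL-pS-QETFS phosphopeptide for 5 min, formic acid quench; dephosphorylated product quantified by RapidFire MS against labelled standard.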

[12] = molecular target: Protein phosphatase 1D (Homo sapiens) (UniProt O15297); assay: Rhodamine-PBP qHTS Assay for Modulators of WT P53-Induced Phosphatase 1 (WIP1) (AID 1347425); also: % of control where 0% means no effect
How it was run: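 Steps: enzyme with Rh-PBP sensor and compounds, room-temperature incubation of 1 hr, baseline read, addition of VEPPL-pS-QETFS (10 uM final), kinetic fluorescence reads at 525/598 nm. Activity equals final minus baseline signal.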

[13] = molecular target: Calcium and integrin-binding protein 1 (Homo sapiens) (UniProt Q99828); assay: Primary qHTS for Identification of Calcium Integrin Binding Protein 1 (CIB1) Competitor (AID 1508620);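 also: GST tagged CIB1 binding a fluorescein labelled alphaIIb integrin peptide tracer; top concentration of the series differs between compounds; % is scaled to controls: 0 for no effect and ±100 for the full control effect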
How it was run: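 Fluorescence polarization competition: GST-tagged CIB1 (1 uM final) preincubated with compound 15 min at room temperature, then FITC-labelled alphaIIb peptide (100 nM final) added. After 15 min at room temperature, polarization read at Ex 480/Em 540.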

[14] = A High-Content qHTS Against Drug Library for the Identification of Small Molecules that Inhibit DYT1 Early Onset Primary Dystonia-Associated Cell Pathology (AID 1645839; calls by dose curve; also: series mostly up to about 46 µM)
How it was run: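 Flp-In T-REx 293 cells with tetracycline-inducible EGFP-delE hTOR1A (WT EGFP-hTOR1A as reference), 800 cells/well; compound added with tetracycline, 48 h at 37 C. Fixed, permeabilized cells imaged; %pathology (punctate TorsinA) primary, cell count counterscreen.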

[15] = molecular target: Cytochrome P450 2D6 (Homo sapiens) (UniProt P10635); assay: Cytochrome P450 family 2 subfamily D member 6 (CYP2D6) small molecule antagonists: luciferase biochemical (cell-free) qHTS assay (AID 1645840; active = well fitted curve in the direction sought with a large enough effect in the repeat runs; an effect the other way counts as inactive or inconclusive; also: nearly all actives have a fitted effect of over 55% in size; also: potency is read from the fitted curve at half-maximal effect)
How it was run: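 P450-Glo luminescent screen: recombinant CYP2D6 enzyme–proluciferin substrate mix preincubated with compound 10 min at room temperature, then NADPH regeneration added for 1 h at room temperature. Detection reagent added for 20 min; luciferin light read as relative luminescence units.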

[16] = molecular target: Cytochrome P450 3A4 (Homo sapiens) (UniProt P08684); assay: Cytochrome P450 family 3 subfamily A member 4 (CYP3A4) small molecule antagonists: luciferase qHTS assay (AID 1645841; active = well fitted curve in the direction sought with a large enough effect in the repeat runs; an effect the other way counts as inactive or inconclusive; also: nearly all actives have a fitted effect of over 45% in size)
How it was run: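 P450-Glo CYP3A4 enzyme with proluciferin substrate preincubated 10 min with compound at room temperature, then NADPH regeneration 1 h. Luciferin detection reagent added for 20 min; luminescence recorded. Ketoconazole positive control.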

[17] = molecular target: Cytochrome P450 2C9 (Homo sapiens) (UniProt P11712); assay: Cytochrome P450 family 2 subfamily C member 9 (CYP2C9) small molecule antagonists: luciferase biochemical (cell-free) qHTS assay (AID 1645842; active = well fitted curve in the direction sought with a large enough effect in the repeat runs; an effect the other way counts as inactive or inconclusive; also: nearly all actives have a fitted effect of over 55% in size; also: potency is read from the fitted curve at half-maximal effect)
How it was run: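 Luminescence, after 20 min with luciferin detection reagent, reflected CYP2C9 turnover during a 1 h NADPH-driven reaction at 37C. Enzyme-substrate mix contained 0.4% bovine serum albumin and was preincubated with compound 10 min at room temperature.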

[18] = Cell Viability qHTS for small molecule stabilizers of the endoplasmic reticulum resident proteome (AID 1508629); conditions: cell viability counter-screen, 100 nM thapsigargin for final 4 h

Chain of Calcium and integrin-binding protein 1 (Homo sapiens) (Q99828 whole entry, looked up): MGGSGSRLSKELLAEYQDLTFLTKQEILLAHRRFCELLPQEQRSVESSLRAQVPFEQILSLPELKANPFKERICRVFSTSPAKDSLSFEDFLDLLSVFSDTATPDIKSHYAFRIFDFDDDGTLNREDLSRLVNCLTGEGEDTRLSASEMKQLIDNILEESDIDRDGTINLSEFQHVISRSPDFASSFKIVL
Chain of Single-stranded DNA cytosine deaminase (Homo sapiens) (Q9GZX7 whole entry, looked up): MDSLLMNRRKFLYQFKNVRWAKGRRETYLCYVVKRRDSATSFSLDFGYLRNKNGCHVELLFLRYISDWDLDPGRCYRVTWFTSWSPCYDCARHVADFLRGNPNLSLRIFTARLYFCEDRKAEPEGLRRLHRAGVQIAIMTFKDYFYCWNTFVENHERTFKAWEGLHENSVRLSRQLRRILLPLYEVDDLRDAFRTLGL
Chain of Cytochrome P450 2C9 (Homo sapiens) (P11712 whole entry, looked up): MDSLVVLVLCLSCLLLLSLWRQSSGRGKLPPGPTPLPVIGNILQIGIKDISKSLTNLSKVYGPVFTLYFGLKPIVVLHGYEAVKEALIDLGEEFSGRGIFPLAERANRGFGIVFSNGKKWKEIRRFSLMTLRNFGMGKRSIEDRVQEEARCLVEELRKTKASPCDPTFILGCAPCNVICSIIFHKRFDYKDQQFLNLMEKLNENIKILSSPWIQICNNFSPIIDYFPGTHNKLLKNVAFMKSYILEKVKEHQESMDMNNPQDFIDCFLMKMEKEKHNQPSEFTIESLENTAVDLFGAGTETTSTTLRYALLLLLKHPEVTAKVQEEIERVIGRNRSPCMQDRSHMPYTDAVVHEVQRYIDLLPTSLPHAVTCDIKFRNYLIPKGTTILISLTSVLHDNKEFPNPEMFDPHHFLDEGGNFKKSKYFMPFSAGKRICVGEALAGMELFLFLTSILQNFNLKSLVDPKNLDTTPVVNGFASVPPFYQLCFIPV
Chain of Protein phosphatase 1D (Homo sapiens) (O15297 whole entry, looked up): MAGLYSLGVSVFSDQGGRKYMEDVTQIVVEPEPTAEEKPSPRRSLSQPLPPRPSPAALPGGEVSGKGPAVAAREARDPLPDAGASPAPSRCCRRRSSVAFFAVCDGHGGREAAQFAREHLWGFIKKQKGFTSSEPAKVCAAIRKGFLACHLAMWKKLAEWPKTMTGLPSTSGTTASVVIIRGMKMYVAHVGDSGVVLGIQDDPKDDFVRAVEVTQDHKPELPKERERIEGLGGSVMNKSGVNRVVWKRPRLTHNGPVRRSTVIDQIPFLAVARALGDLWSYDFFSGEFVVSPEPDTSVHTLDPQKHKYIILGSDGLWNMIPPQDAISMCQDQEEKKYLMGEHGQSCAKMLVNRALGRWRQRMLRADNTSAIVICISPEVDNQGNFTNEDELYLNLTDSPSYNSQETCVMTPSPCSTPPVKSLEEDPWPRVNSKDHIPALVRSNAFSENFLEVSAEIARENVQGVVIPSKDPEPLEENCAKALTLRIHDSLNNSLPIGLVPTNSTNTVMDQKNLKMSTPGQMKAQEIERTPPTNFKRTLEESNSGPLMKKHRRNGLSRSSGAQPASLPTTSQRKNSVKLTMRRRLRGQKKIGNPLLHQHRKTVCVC
Chain of Papain (Carica papaya) (P00784 whole entry, looked up): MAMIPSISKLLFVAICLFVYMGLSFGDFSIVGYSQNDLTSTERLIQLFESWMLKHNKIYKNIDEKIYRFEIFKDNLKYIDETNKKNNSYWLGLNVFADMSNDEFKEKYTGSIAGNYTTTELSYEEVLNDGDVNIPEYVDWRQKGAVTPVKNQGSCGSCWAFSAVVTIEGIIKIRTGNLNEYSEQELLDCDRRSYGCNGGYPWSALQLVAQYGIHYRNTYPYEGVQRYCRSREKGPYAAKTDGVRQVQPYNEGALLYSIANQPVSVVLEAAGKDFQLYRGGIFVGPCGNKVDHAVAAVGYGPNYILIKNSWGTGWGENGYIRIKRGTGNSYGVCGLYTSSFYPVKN
Chain of Cytochrome P450 2D6 (Homo sapiens) (P10635 whole entry, looked up): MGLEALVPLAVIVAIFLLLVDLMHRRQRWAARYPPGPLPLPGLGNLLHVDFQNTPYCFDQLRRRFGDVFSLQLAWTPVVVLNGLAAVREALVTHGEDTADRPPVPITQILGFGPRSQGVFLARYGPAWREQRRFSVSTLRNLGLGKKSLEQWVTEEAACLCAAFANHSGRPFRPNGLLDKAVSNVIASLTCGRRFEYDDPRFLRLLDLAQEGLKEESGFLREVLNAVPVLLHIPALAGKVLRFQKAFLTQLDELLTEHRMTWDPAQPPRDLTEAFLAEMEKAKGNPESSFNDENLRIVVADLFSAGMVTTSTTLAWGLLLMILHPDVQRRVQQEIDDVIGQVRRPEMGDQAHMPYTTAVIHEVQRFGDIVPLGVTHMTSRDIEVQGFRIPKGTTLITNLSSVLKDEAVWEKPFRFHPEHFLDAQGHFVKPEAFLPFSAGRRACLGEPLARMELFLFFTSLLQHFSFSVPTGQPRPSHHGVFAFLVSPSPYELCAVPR
Chain of Cytochrome P450 3A4 (Homo sapiens) (P08684 whole entry, looked up): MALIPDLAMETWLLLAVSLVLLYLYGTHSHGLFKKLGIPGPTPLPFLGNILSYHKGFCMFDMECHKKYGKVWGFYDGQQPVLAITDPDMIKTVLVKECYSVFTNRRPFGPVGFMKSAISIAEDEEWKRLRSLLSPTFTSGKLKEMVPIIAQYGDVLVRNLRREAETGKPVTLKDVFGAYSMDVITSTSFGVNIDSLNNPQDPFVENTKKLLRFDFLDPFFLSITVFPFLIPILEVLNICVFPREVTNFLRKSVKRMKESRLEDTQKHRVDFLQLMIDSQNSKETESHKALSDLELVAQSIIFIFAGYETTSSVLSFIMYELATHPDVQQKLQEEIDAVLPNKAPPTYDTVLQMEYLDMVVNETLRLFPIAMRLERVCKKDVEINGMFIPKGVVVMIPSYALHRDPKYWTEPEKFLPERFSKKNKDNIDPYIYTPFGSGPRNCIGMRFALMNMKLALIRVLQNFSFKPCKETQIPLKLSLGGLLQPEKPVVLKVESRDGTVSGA

CCOC(=O)N1CCN(/[N+]([O-])=N/Oc2ccc([N+](=O)[O-])cc2[N+](=O)[O-])CC1
inactive: outcome [1] | Potency [3] | Potency [4] | Potency [5]
active: Potency [2] 20.8 µM

NC(=S)c1ccc[n+]([C@@H]2O[C@@H](COP(=O)([O-])OP(=O)(O)OC[C@H]3O[C@@H](n4cnc5c(N)ncnc54)[C@H](OP(=O)(O)O)[C@@H]3O)C(O)C2O)c1 (stereo not given in full)
inactive: outcome [1] | Potency [3] | Potency [6] | Potency [7] | outcome [8] | Potency [9] | Potency [10] | Potency [5]

O=P(O)(O)C(Cl)(Cl)P(=O)(O)O
inactive: outcome [1] | Potency [3] | Potency [6] | Potency [7] | outcome [8] | Potency [4] | Potency [5]

NC[C@H]1O[C@@H](n2cnc3c(N)ncnc32)[C@H](O)[C@@H]1O
inactive: outcome [1] | Potency [3] | Potency [6] | Potency [7] | outcome [8] | Potency [4] | Potency [5]

CCN(CC)c1ncnc2c1ncn2[C@@H]1O[C@H](COP(=O)(O)OP(=O)(O)C(Br)(Br)P(=O)(O)O)[C@@H](O)[C@H]1O
inactive: outcome [1] | Potency [3] | Potency [6] | Potency [7] | outcome [8] | Potency [4] | Potency [5]

CCCCCCCCc1ccc(-c2ccc(C(=O)O)cc2)cc1
inactive: outcome [1] | Potency [3] | Potency [6] | Potency [7] | outcome [8] | Potency [4] | Potency [5]

CCC1C(=O)OCC1Cc1cncn1C (stereo not given)
inactive: outcome [1] | Potency [11] | outcome [12] | Potency [3] | Potency [6] | Potency [7] | outcome [8] | Potency [13] | Potency [4] | Potency [14] | Potency [15] | outcome [16] | Potency [17] | Potency [5]

O=C1NC(=O)/C(=C/c2ccc3nccnc3c2)S1
inactive: outcome [1] | Potency [2] | Potency [3] | Potency [7] | Potency [5]

CC(N)C(=O)OC(C)(C)Cc1ccc(Cl)cc1 (stereo not given)
active: Potency [15] 12.3 µM | Potency [17] 12.3 µM
inactive: outcome [1] | Potency [11] | outcome [12] | Potency [3] | Potency [6] | Potency [7] | Potency [4] | Potency [14] | Potency [5]

O=C1NCc2c1c1c3ccccc3[nH]c1c1[nH]c3ccccc3c21
inactive: outcome [1]

CN1CC(=O)N/C1=N/C(=O)Nc1cccc(Cl)c1
inactive: outcome [1] | outcome [12] | Potency [3] | Potency [6] | Potency [7] | Potency [13] | Potency [4] | Potency [14] | Potency [17] | Potency [5]

Cc1cc2c(cc1Cl)N(C(=O)Nc1ccc(Oc3cccnc3C)nc1)CC2
inactive: outcome [1] | Potency [3] | Potency [6] | Potency [7] | outcome [8] | Potency [5]

CN1C2CCC1CC(OC(=O)C(O)c1ccccc1)C2 (stereo not given)
inactive: outcome [1] | Potency [3] | Potency [6] | Potency [7] | outcome [8] | Potency [5]

NC(CCCP(=O)(O)O)C(=O)O (stereo not given)
inactive: outcome [1] | Potency [3] | Potency [6] | Potency [7] | outcome [8] | Potency [4] | Potency [5]

C[C@@H](CN1CCC(Cc2ccccc2)CC1)[C@@H](O)c1ccc(O)cc1
inactive: outcome [1] | Potency [3] | Potency [6] | Potency [7] | Potency [4] | Potency [5]

O=C(c1ccc(OCCCc2cnc[nH]2)cc1)C1CC1
inactive: outcome [1] | Potency [3] | Potency [6] | Potency [7] | outcome [8] | Potency [5]

NC(=O)C(=O)O
inactive: outcome [1] | Potency [3] | Potency [6] | Potency [7] | outcome [8] | Potency [4] | Potency [5]

CC(C)CC(NP(=O)(O)O[C@@H]1O[C@@H](C)[C@H](O)[C@@H](O)[C@H]1O)C(=O)NC(Cc1c[nH]c2ccccc12)C(=O)O (stereo not given in full)
inactive: outcome [1] | Potency [3] | Potency [6] | Potency [7] | outcome [8] | Potency [5]

COc1cccc(C(=O)NCCN2CCN(c3ccc(Cl)cc3)CC2)c1
inactive: outcome [1] | Potency [3] | Potency [6] | Potency [7] | outcome [8] | Potency [5]

C[N+]1(C)CCC(OC(=O)C(c2ccccc2)c2ccccc2)CC1
inactive: outcome [1] | Potency [3] | Potency [6] | Potency [7] | Potency [4] | Potency [5]

COc1ccc(NC(=O)/C=C/c2ccc(Cl)cc2)cc1
inactive: outcome [1] | Potency [3] | Potency [6] | Potency [7] | outcome [8] | Potency [4] | Potency [5]

COc1cc(OC)c(/C=C2/C(=O)Nc3ccccc32)c(OC)c1
inactive: outcome [1] | Potency [3] | Potency [6] | Potency [4]
active: Potency [7] 0.891 µM

O=C(O)c1cc(=O)c2c(Cl)cc(Cl)cc2[nH]1
inactive: outcome [1] | Potency [3] | Potency [6] | Potency [7] | outcome [8] | Potency [4] | Potency [5]

Cc1ccc(O)c(N=Nc2ccccc2)n1
inactive: outcome [1] | Potency [3] | Potency [6] | Potency [7] | Potency [9] | Potency [4] | Potency [5]

N[C@@H](CC(=O)O)C(=O)O
inactive: outcome [1] | Potency [3] | Potency [6] | Potency [7] | Potency [4] | Potency [5]

Oc1ccccc1O
inactive: outcome [1] | Potency [3] | Potency [6] | max response [18] -15.9% | Potency [5]
active: Potency [7] 2 µM | Potency [10] 7.08 µM | Potency [4] 25.1 µM

CN1CCc2cc(NC(=O)Nc3cccnc3)ccc21
inactive: outcome [1] | Potency [3] | Potency [6] | Potency [7] | outcome [8] | Potency [4] | Potency [5]
